Source: PubChem
Hits are enriched below; roughly 21% of the tested compounds scored in any of these assays.
Pf growth 96h = P. falciparum growth inhibition at 96 hours. P. falciparum luciferase reporter growth, 96 h. Potency, µM (doses to about 28.7 µM), actives largely listed as inhibitors. hit rate 6.9% among 320,000
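Parasite growth measured via integrated firefly luciferase reporter in P. falciparum. Infected erythrocytes at 2% hematocrit, 0.05% parasitemia final were treated 96 hours at 37 C under 5% CO2, and luminescence was read.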
NS1 function inh = influenza NS1 inhibition; Potency, µM (top dose mostly 46.1 µM); AID 2326; hit rate 0.4% among 270,000; calls by dose curve; further: actives are rising curves; nearly all actives have a fitted effect of over 50% in size
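In this qHTS, NS1 from influenza A is expressed in budding yeast, where it slows growth. Cells are switched from glucose to 2% galactose medium (pH 6.0, -URA), treated with compound, and growth recovery is read at OD600.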
Shiga inhibitor = blocks Shiga toxin action in Vero cells. hit rate 9.2% among 290,000. Vero cells, Shiga toxin protein synthesis inhibition reporter. inhibition, % at 38.7 µM. AID 2315; in the data active means inhibition mostly above about 28%, no sharp cut-off; inactive means mostly below about 43%
Pf growth 48h = inhibits P. falciparum growth in the first generation, 48 h; P. falciparum luciferase growth in erythrocytes, 48 h; Potency, µM (series often up to 28.7 µM), most hits filed as inhibitors; hit rate 5.9% among 310,000
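Growth was read as firefly luciferase luminescence after a 48 h, 37 C, 5% CO2 exposure of compounds to reporter-bearing P. falciparum cultures (0.1% parasitemia, 2% hematocrit final) in Albumax-supplemented RPMI 1640.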
CHX counter = counter-screen for Shiga toxin inhibitors: cycloheximide protein synthesis inhibition; cell reporter, cycloheximide protein synthesis inhibition counterscreen; max response, %; hit rate 12% among 300,000; AID 2314; in the data active means max response mostly above about 13%, no sharp cut-off; inactive means mostly below about 14%; further: read at 38.3 µM for the half of the compounds with a filed dose
A number is an active result; ! = repeats disagree; [ ] = another dose, or the depositor's remark. Unless noted, the call rests on the fitted dose curve; in most records, active means well fitted inhibition curve with a large enough effect; inconclusive means small, poorly fitted or top-dose-only effect, or another doubt; inactive means no such curve, though single readings can be large or run the other way.

Results for Cc1cc(/C=C(\C#N)C(=O)Nc2ccccc2F)c(C)[nH]1 ?
Pf growth 96h: inactive; NS1 function inh: inactive; Shiga inhibitor: 64; Pf growth 48h: inactive; CHX counter: 46

Results for N#C/C(=C/c1ccc([N+](=O)[O-])cc1)C(N)=O ?
Pf growth 96h: inactive; NS1 function inh: inactive; Shiga inhibitor: inactive; Pf growth 48h: inactive; CHX counter: inactive

What do the screens show for `Cc1c(NC(=O)c2ccc3c4c(cccc24)CC3)c(=O)n(-c2ccccc2)n1C`?
NS1 function inh: inconclusive; Shiga inhibitor: inactive; Pf growth 48h: inactive; CHX counter: inactive

How did COCC(C)N=C1NN=C(c2cc(C)n(Cc3ccccc3Cl)c2C)CS1 (stereo unspecified) do in these assays?
Pf growth 96h: inactive; Shiga inhibitor: 108; Pf growth 48h: inactive; CHX counter: 55

Results for CCCCC(CC(O)COCCC)C(=O)NN (stereo unspecified) ?
Pf growth 96h: inconclusive; NS1 function inh: inactive; Shiga inhibitor: inactive; Pf growth 48h: inactive; CHX counter: inactive

How did NCCCNc1ccc([N+](=O)[O-])cc1C(F)(F)F do in these assays?
Pf growth 96h: inactive; NS1 function inh: inactive; Shiga inhibitor: inactive; Pf growth 48h: inactive; CHX counter: inactive

Results for O=C(CN1C(=O)c2cccc([N+](=O)[O-])c2C1=O)OCC(=O)N1CCCCC1 ?
Pf growth 96h: inactive; Pf growth 48h: inactive

Results for COc1cc(OC)cc(-c2nnc(SCC(=O)N(C(C)C)C(C)C)o2)c1 ?
Pf growth 96h: inactive; NS1 function inh: inactive; Shiga inhibitor: inactive; Pf growth 48h: 7.38µM; CHX counter: inactive

Results for Oc1ccc(C[C@@H]2CNCCN2CCc2cccc3ccccc23)cc1 ?
Pf growth 96h: inconclusive; Pf growth 48h: 13µM

How did O=C(Cc1ccccc1)NCCSC1CCCCC1 do in these assays?
Pf growth 96h: inactive; NS1 function inh: inactive; Shiga inhibitor: 58; Pf growth 48h: inactive; CHX counter: 31

What do the screens show for `Cc1nnc(SC(C(=O)Nc2ccc(Cl)c([N+](=O)[O-])c2)c2ccccc2)[nH]c1=O` (stereo unspecified)?
Pf growth 96h: inactive; NS1 function inh: inactive; Shiga inhibitor: inactive; Pf growth 48h: inactive; CHX counter: inactive

Results for C/C(CCN1CCCCc2nc(C)c(C)cc21)=N\O[C@@H](C)CN1CCCCc2nc(C)c(C)cc21 ?
Pf growth 96h: 12µM; NS1 function inh: inactive; Shiga inhibitor: inactive; Pf growth 48h: 13µM; CHX counter: inactive

Results for COc1ccc(C(=O)Nc2nccs2)cc1[N+](=O)[O-] ?
Pf growth 96h: inactive; NS1 function inh: inactive; Shiga inhibitor: inactive; Pf growth 48h: inactive; CHX counter: 27.3

How did Cc1ccc(C2=NN(C(=O)c3ccccc3F)C(c3ccccc3F)C2)cc1 (stereo unspecified) do in these assays?
Pf growth 96h: inactive; NS1 function inh: inactive; Shiga inhibitor: inactive; Pf growth 48h: 4.1µM; CHX counter: inactive

How did COc1ncnc2c1oc1nc(CC(C)C)c3c(c12)CCCC3 do in these assays?
Pf growth 96h: inactive; NS1 function inh: inactive; Shiga inhibitor: inactive; Pf growth 48h: inactive; CHX counter: inactive

Results for CC1CCN(C(=O)Cn2nnc(-c3cccs3)n2)CC1 ?
Pf growth 96h: inconclusive; NS1 function inh: inactive; Shiga inhibitor: 68; Pf growth 48h: inactive; CHX counter: 39

Results for COc1ccc(NC(=O)c2c(OC)cccc2OC)c(OC)c1 ?
Pf growth 96h: inconclusive; NS1 function inh: inactive; Shiga inhibitor: inactive; Pf growth 48h: 4.65µM; CHX counter: inactive

How did CC(C(=O)OCc1nnc(-c2ccccc2)o1)N1C(=O)C2CCCCC2C1=O (stereo unspecified) do in these assays?
Pf growth 96h: inactive; Shiga inhibitor: 69.6; Pf growth 48h: inactive; CHX counter: 37.2

What do the screens show for `O=S1(=O)NC(C2CC2c2ccccc2)CCO1` (stereo unspecified)?
Pf growth 96h: inactive; NS1 function inh: inactive; Shiga inhibitor: inactive; Pf growth 48h: inactive; CHX counter: inactive

Results for CCCN(CCC)C(=O)Cc1coc2ccc3ccccc3c12 ?
NS1 function inh: inactive; Shiga inhibitor: inactive; Pf growth 48h: 11.7µM; CHX counter: inactive

What do the screens show for `COc1ccc(NC(C)=O)cc1S(=O)(=O)Nc1ccc2c(c1)OCCO2`?
Pf growth 96h: inconclusive; NS1 function inh: inactive; Shiga inhibitor: inactive; Pf growth 48h: inactive; CHX counter: 24

What do the screens show for `CS(=O)(=O)c1ccc(C(=O)Nc2ccc(-c3nc4ccccc4[nH]3)cc2)cc1`?
Pf growth 96h: inactive; NS1 function inh: inactive; Shiga inhibitor: inactive; Pf growth 48h: 1.9µM; CHX counter: inactive

How did CCOc1ccc(NC(=O)c2cccnc2Cl)c([N+](=O)[O-])c1 do in these assays?
Pf growth 96h: inactive; NS1 function inh: inactive; Shiga inhibitor: inactive; Pf growth 48h: inactive; CHX counter: inactive

How did CC(C)[C@H](NC(=O)OCc1ccccc1)C(=O)OCC(=O)Nc1c(F)cccc1F do in these assays?
Pf growth 96h: inactive; NS1 function inh: inactive; Shiga inhibitor: inactive; Pf growth 48h: inactive; CHX counter: inactive

Results for Oc1c(Cl)cc(CN2CCOCC2)c2cccnc12 ?
Pf growth 96h: 5.9µM; Pf growth 48h: 4.7µM

Results for Cn1c(CCC(=O)Nc2ccc(F)cc2)nc2cc(S(=O)(=O)N3CCOCC3)ccc21 ?
Pf growth 96h: inconclusive; Pf growth 48h: inactive

What do the screens show for `CCOc1ccc(-n2c(=S)sc3c(=O)n(-c4ccc(F)cc4)c(SCC(=O)O)nc32)cc1`?
Pf growth 96h: inactive; NS1 function inh: inactive; Shiga inhibitor: inactive; Pf growth 48h: inactive; CHX counter: inactive

What do the screens show for `Cc1ccc(C)c2c1N(Cc1ccccc1)C(=O)C21OCCO1`?
Pf growth 96h: inconclusive; NS1 function inh: inactive; Shiga inhibitor: inactive; Pf growth 48h: inactive; CHX counter: inactive

Results for O=[N+]([O-])c1c(Nc2ccccc2O)cc(Cl)c2nonc12 ?
Pf growth 96h: inactive; NS1 function inh: inactive; Shiga inhibitor: inactive; Pf growth 48h: 11.7µM; CHX counter: inactive

Results for O=C(NCc1ccccn1)Nc1ccc(Br)cc1 ?
Pf growth 96h: 1.7µM; NS1 function inh: inactive; Shiga inhibitor: 29; Pf growth 48h: inactive; CHX counter: 12

What do the screens show for `Cc1ccc(CCCOC(=O)CN2CCCCC2)cc1`?
Pf growth 96h: inactive; Shiga inhibitor: inactive; Pf growth 48h: inactive; CHX counter: inactive

How did CCc1nnc(NS(=O)(=O)c2ccc(NC(=O)c3ccc(S(=O)(=O)N(CC)CC)cc3)cc2)s1 do in these assays?
Pf growth 96h: inactive; NS1 function inh: inactive; Shiga inhibitor: inactive; Pf growth 48h: 13µM; CHX counter: inactive

What do the screens show for `Cc1ccc(CN2CCC(=O)N2)cc1`?
Pf growth 96h: inactive; NS1 function inh: inactive; Shiga inhibitor: inactive; Pf growth 48h: inactive[0.00184 µM]; CHX counter: inactive

How did O=C(N/N=C/C(Br)=C/c1ccccc1)C1CC1 do in these assays?
Pf growth 96h: 9.3µM; NS1 function inh: inactive; Shiga inhibitor: 56; Pf growth 48h: inconclusive; CHX counter: 25

Results for COc1ccccc1N(CC(=O)NC1CCCC1)S(=O)(=O)c1ccc(C)cc1 ?
Pf growth 96h: inactive; NS1 function inh: inactive; Shiga inhibitor: inactive; Pf growth 48h: inconclusive; CHX counter: inactive
